Assay outcomes: PubChem BioAssay, Buhrlage Lab, Dana-Farber Cancer Institute and Novartis Institutes for BioMedical Research (Cambridge, Mass)
The list is not random: actives were taken first. Their share in the collection is about 12%.
USP17 inh: inhibitors of human USP17 deubiquitinase; A8MUK1; purified USP17, Ub-rhodamine cleavage fluorescence, 3 h; inhibition, % at 50 µM; 6.5% of 47,000 active
Target sequence (A8MUK1 whole entry, looked up): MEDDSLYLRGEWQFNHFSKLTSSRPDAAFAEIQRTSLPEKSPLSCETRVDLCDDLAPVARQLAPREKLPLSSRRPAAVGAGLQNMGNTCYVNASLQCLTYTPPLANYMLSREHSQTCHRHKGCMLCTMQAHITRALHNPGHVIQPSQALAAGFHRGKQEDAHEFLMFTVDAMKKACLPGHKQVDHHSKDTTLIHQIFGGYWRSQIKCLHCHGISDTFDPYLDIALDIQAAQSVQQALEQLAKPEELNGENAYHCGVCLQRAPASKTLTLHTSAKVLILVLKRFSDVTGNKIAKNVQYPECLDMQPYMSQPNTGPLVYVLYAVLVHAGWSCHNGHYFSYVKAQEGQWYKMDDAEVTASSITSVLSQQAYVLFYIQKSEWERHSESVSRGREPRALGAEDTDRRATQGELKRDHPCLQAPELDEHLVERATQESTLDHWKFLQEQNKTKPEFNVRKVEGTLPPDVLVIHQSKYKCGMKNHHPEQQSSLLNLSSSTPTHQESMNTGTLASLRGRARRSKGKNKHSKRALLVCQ
USP30 block: inhibitors of human USP30 deubiquitinase; Q70CQ3; purified USP30, Ub-rhodamine cleavage fluorescence; inhibition, % at 25 µM; 5.3% of 47,000 active; AID 1645860
OTUD3 block: human OTUD3 deubiquitinase inhibition; Q5T2D3; purified OTUD3, Ub-rhodamine fluorescence, 2 h; inhibition, % at 25 µM; 0.7% of 47,000 active
USP28 inh: blocks human USP28 ubiquitin-rhodamine cleavage | AID 1645857 | inhibition, % at 25 µM | purified USP28, Ub-rhodamine cleavage fluorescence, 30 min | 3% of 47,000 active | Q96RU2
Numbers without * were called inactive; i = inactive; nt = no result given. Cut-off read from the data, not from the text of the source: active = inhibition above about 30%; inactive = the rest.

SMILES	USP17 inh	USP30 block	OTUD3 block	USP28 inh
CCCOc1ccc(CNC(=O)C2CCN(c3ccncc3)CC2)cc1	-5.6	-6.0	-4.6	34.7*
C[C@H]1[C@H](C)CC[C@]2(C(=O)O[C@@H]3O[C@H](CO[C@@H]4O[C@H](CO)[C@@H](O[C@@H]5O[C@@H](C)[C@H](O)[C@@H](O)[C@H]5O)[C@H](O)[C@H]4O)[C@@H](O)[C@H](O)[C@H]3O)CC[C@@]3(C)C(=CC[C@@H]4[C@@]5(C)C[C@@H](O)[C@H](O)[C@@](C)(CO)[C@@H]5CC[C@]43C)[C@H]12	-27.3	10.3	3.8	0.9
Cc1noc(C)c1CN1CCN(C(=O)NCC2CCCO2)CC1 (stereo not drawn)	-7.0	-7.4	-9.7	-9.3
COc1ccccc1CNC(=O)C1c2ccccc2C(=O)N1Cc1ccc(C)cc1 (stereo not drawn)	75.2*	86.2*	51.9*	9.3
CC(OC(=O)c1ccc2c(c1)OCO2)C(=O)NCC1CCCCC1 (stereo not drawn)	53.8*	53.7*	16.8	27.2
COc1ccc([N+](=O)[O-])cc1C1N(c2ccccc2)CCN1c1ccccc1	31.1*	2.9	-1.2	2.2
COc1ccc2c(c1)c(=O)c(C(=O)c1ccc(Cl)cc1)cn2CC(=O)Nc1ccc(Cl)cc1	0.7	-94.4	-20.8	-26.9
Cc1ccc2c(c1)N(Cc1ccc(Cl)cc1)C(=O)CCS2	23.7	30.4*	14.2	27.3
Cc1cccc(NC(=O)c2cc3cccnc3n(C)c2=O)c1	-1.2	-36.5	-3.7	31.4*
CC(C)c1nc2sc3c(NCCN4CCOCC4)ncnc3c2c2c1CCC2	9.3	6.3	6.8	34.6*
CCOc1ccccc1NC(=O)Cn1c(=O)n(CCCC(=O)N2CCc3ccccc3C2)c(=O)c2ccccc21	14.8	44.8*	-0.2	24.2
O=C1C2C(C(=O)N1c1ccccc1F)C1(c3ccccc3)C(=O)C2(c2ccccc2)C(c2ccccc2)=C1c1ccccc1 (stereo not drawn)	-5.4	0.9	-4.7	-0.6
COc1ccc(OC)c(CCNc2nc(-c3cccc(OC)c3OC)no2)c1	-15.9	-30.5	-13.5	-18.3
Cc1nn(-c2ccccc2)c(C)c1S(=O)(=O)Nc1cccnc1	-71.2	-13.1	-10.4	-8.6
CCN(CC(=O)Nc1cc(C)on1)c1cccc2ccccc12	87.7*	27.3	12.5	22.8
COc1ccc(C(=O)Cn2nc(-c3ccco3)c(-c3cc(C)no3)cc2=O)cc1	46.8*	-4.5	2.4	25.3
Fc1ccc(-c2cnc(N3CCOCC3)nc2)cc1	12.0	4.0	1.3	0.7
COc1cc(OC)cc(C(=O)Nc2ccc3oc(-c4ccc5ccccc5c4)nc3c2)c1	33.1*	-19.1	14.5	0.3
Cc1cnc(C(=O)N2CCc3ncc(Cl)cc3C2)cn1	-0.4	-6.6	-2.2	-4.5
COc1ccc(-c2cc3nc([C@H](C)NC(=O)CC4CCCC4)nn3cn2)cc1	18.2	7.9	17.2	0.1
C[C@H]1CC[C@H]2[C@@](C)(O)[C@H]3CC[C@@H]4[C@@H](C[C@H]5[C@H]4CC(=O)[C@H]4C[C@H](O)CC[C@@]45C)[C@@H]3C[N+]2([O-])C1 (stereo partly drawn)	-4.7	0.1	-1.1	-11.3
CS(=O)(=O)C1Cc2ccccc2CN1C(=O)Nc1ccc([N+](=O)[O-])cc1 (stereo not drawn)	-18.7	8.2	6.0	5.0
Cc1cccc(Nc2nc(NCCCO)nc3c2cnn3C)c1	-0.6	2.5	-1.8	4.3
COc1ccc(CSc2nccc(-c3ccc(Cl)cc3)c2C#N)cc1	-3.4	2.4	-7.3	-14.2
CN(C)S(=O)(=O)c1ccc(N(C(=O)c2cnccn2)C(C(=O)NC2CCCCC2)c2ccccc2)cc1 (stereo not drawn)	-12.5	-3.4	-6.7	-6.0
SMILES	USP17 inh	USP30 block	OTUD3 block	USP28 inh
COc1cccc(-c2cn3c(-c4ccccc4)c(-c4ccccc4)nc3n2-c2ccccc2)c1	22.2	-6.9	-4.3	-9.4
CCc1nc(SCC(=O)Nc2cc(OC)ccc2OC)c2oc3ccccc3c2n1	16.4	13.4	15.7	7.6
Cc1sc(-c2ccccn2)nc1OC(=O)c1cccc(Cl)c1Cl	76.8*	81.9*	11.1	23.4
O=C(Cn1ncc2c1-c1ccccc1OC2)Nc1ccc(F)c(Cl)c1	-5.1	35.2*	-9.2	13.0
CCCC(=O)c1c[nH]c(C(=O)NCc2cccnc2)c1	5.0	nt	-0.4	nt
Cc1ccc(NC(=O)c2nnn(-c3cccc(F)c3)c2C)cc1	5.4	42.7*	0.2	9.5
O=C(CSc1nnc(-c2ccco2)n1C1CCCCC1)Nc1ccc2[nH]c(=O)[nH]c2c1	1.3	-37.2	-17.6	-18.8
CC1=C(C(=O)Nc2c(C)cc(C)cc2C)C2(CCC(C)CC2)OC1=O (stereo not drawn)	34.3*	-13.8	-4.1	-8.3
Cc1ccc(Cn2c(C(=O)O)c(CNCc3ccco3)c3ccccc32)cc1	35.1*	-18.8	0.9	13.0
Cc1ccc(C(=O)N2c3ncnn3C(c3ccccc3)CC2c2ccccc2)cc1 (stereo not drawn)	14.6	32.4*	8.0	13.4
CC12CCC(=O)N1c1ccccc1C(=O)N2c1ccc(F)cc1 (stereo not drawn)	11.1	32.5*	13.8	11.8
COc1ccc(NC(=O)Cn2cc(C(=O)c3ccc(Cl)cc3)c(=O)c3cc(F)ccc32)cc1	31.1*	39.1*	15.3	19.2
C[C@]12CN(S(=O)(=O)c3ccc(F)cc3)C[C@H]1NC(=O)c1ccccc1C2=O	3.9	24.2	0.0	8.5
CC(=O)c1sc(NC(=O)c2cccc(S(=O)(=O)Nc3ccccc3F)c2)nc1-c1ccccc1	31.7*	26.9	9.6	10.2
O=C(Nc1ccc(-n2cccc2)cc1)c1ccc(Cl)cc1	-23.1	7.0	8.2	9.7
COCc1ccc(C(=O)N[C@H](C)c2nc3cc(-c4ccc(OC)cc4)ncn3n2)cc1	8.0	22.1	3.9	15.3
COc1ccccc1NC(=O)Cn1c(=O)n(-c2ccc(F)cc2)c2ncccc21	-7.6	6.2	-5.4	4.9
Cc1ccc(-n2nnc(C(=O)NC3CCCCC3)c2N)cc1	53.5*	2.0	4.6	0.0
COc1cc2c(=O)n(CC3CCCO3)c(=O)n(CC(=O)c3ccc4c(c3)OCO4)c2cc1OC (stereo not drawn)	10.2	-5.4	-1.9	3.2
Cc1ccc(NC(=O)c2cc(-c3cccnc3)n(-c3ccccc3)n2)nc1	31.8*	51.0*	4.1	15.8
CCOCCCNC(=O)c1ccc(Cn2c(=O)[nH]c3cc(OCC)c(OCC)cc3c2=O)cc1	10.9	nt	0.3	nt
Cc1ccccc1NC(=O)c1c(C)sc2c(=O)n(C(C)C)cnc12	31.9*	-19.9	-10.0	-8.4
CC(=O)c1sc(NC(=O)COc2ccc(N(C)S(=O)(=O)c3ccc(C)cc3)cc2)nc1C	18.9	-41.8	-22.6	-39.1
CC(C)(C)c1cc(C[C@@H]2C[C@H](NC(=O)N3CCOCC3)C2(C)C)no1	39.2*	69.4*	12.9	15.6
CCCNc1cc(-c2ccccc2)nc2nc(-c3cccnc3)nn12	54.3*	29.8	14.1	4.9
COc1ccccc1-c1coc2cc(OC(=O)c3ccc(C(C)(C)C)cc3)ccc2c1=O	2.6	-38.3	-1.6	-13.6
CCN1CCN(c2cc(C)c3cc(NC(=O)C4CC4)ccc3n2)CC1	-13.4	-7.8	-7.1	-11.3
CCOC(=O)C1CSCCN1S(=O)(=O)c1cc(Cl)ccc1Cl (stereo not drawn)	4.8	22.3	11.3	16.9
O=C(COC(=O)c1ccccc1F)Nc1ccc2[nH]c(=O)[nH]c2c1	17.9	17.6	-0.2	36.6*
COc1ccccc1NS(=O)(=O)c1cc(NC(=O)c2cccc(-c3ccc(O)cc3)c2)ccc1C	35.3*	30.0*	-0.1	7.1
